# Sampled rows, rich in hits. Any-hit rate of the full collection: about 3.5%.
# TEAD-YAP block: TEAD-YAP interaction inhibition, primary screen, TEAD-YAP interaction inhibitor project, luminescence, HEK-TIYL cells; 1.4% of 640,000 active; AID 1259422, 2018; inhibition, % at 9.12 µM; TEAD-Gal4/YAP UAS-luciferase luminescence; in the data active means inhibition above about 32%;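 further: 0% = median of test compound wells and 100% = reference inhibitor wells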
# FBW7 act: FBW7 E3 ligase activators, primary screen, biochemical, AlphaScreen, human; AlphaScreen FBW7–phospho-cyclin E peptide binding, activator screen; F-box/WD repeat-containing protein 7 (Homo sapiens), Q969H0; normalized activity (activation), % at 26.1 µM; 0.13% of 650,000 active; AID 1259310, 2017; in the data active means normalized activity above about 1.9%;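 further: purified mutant Fbw7 with reduced substrate affinity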
# GPR151 ag: activators of human GPR151, primary screen, cell-based, PathHunter beta-arrestin, luminescence. PathHunter beta-arrestin GPR151 cells. activation, % at 11.2 µM. 1% of 650,000 active. G-protein coupled receptor 151 (Homo sapiens), Q8TDV0. AID 1508602, 2020; in the data active means activation above about 4.9%;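 further: 0% = median of compound wells and 100% = cells with positive control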
# MITF inh: MITF inhibitors, primary screen, biochemical, AlphaScreen, human | Microphthalmia-associated transcription factor (Homo sapiens), O75030 | AlphaScreen MITF homodimerization, bead proximity signal | 0.91% of 650,000 active | inhibition, % at 2.6 µM | AID 1259374, 2018; in the data active means inhibition above about 50%;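 further: 0% = vehicle wells with protein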
# Target sequence (O75030 whole entry, looked up): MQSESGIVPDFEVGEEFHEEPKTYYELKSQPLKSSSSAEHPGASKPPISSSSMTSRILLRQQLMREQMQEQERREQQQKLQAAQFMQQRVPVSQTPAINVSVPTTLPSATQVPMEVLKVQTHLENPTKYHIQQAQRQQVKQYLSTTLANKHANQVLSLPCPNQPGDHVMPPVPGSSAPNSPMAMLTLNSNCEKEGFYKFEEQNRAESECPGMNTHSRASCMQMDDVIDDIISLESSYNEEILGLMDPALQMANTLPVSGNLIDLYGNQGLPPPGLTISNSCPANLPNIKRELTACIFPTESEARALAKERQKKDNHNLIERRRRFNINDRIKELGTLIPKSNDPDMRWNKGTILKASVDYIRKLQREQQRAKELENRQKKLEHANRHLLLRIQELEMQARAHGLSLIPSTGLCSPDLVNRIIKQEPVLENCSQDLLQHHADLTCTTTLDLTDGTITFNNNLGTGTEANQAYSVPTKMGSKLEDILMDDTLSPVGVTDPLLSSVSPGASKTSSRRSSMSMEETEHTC
# GPR151 confirm: GPR151 activators, triplicate retest, confirmation, cell-based, PathHunter beta-arrestin, luminescence. shares compounds with GPR151 ag. GPR151 PathHunter beta-arrestin cells, 90 min; % of EA-reagent control over plate median. activation, % at 11.2 µM. 6,700 tested, under 10 active;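 active means mean percent activation across replicates above the confirmation screen cutoff of 4.91%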
# GPR119 ag: GPR119 activators in beta-arrestin cells, counter-screen for GPR151 activator project, cell-based, PathHunter beta-arrestin, luminescence, triplicate. AID 1508611, 2020. shares compounds with GPR151 ag. 0.3% of 6,700 active. 90 min; 0 = compound-well median, 100 = enzyme-acceptor control. activation, % at 11.2 µM;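 active means mean percent activation in the counterscreen above 29.09%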;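 further: counterscreen on off-target GPR119 to flag nonselective hits from the GPR151 activator screen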
# * hit, by the source's call; · = no result given.
SMILES,TEAD-YAP block,FBW7 act,GPR151 ag,MITF inh,GPR151 confirm,GPR119 ag
O=c1oc2c(Cl)cc(Cl)cc2cc1-c1nnc(-c2ccccc2)o1,-3.1,-0.1,-0.4,3.4,·,·
COC(=O)c1cccc(NC(=O)C2COc3ccccc3O2)c1 (stereo unspecified),-48.5,0.0,5.0*,-11.8,-0.6,-12.3
COc1ccc2cc(C(=O)Nc3ccccc3C)c(=N)oc2c1,-40.1,0.1,5.0*,11.2,0.1,-7.2
O=C(c1ccco1)N1CCCC(c2nc(-c3ccncc3)ncc2-c2ccccc2)C1 (stereo unspecified),5.2,-0.1,0.0,17.4,·,·
CC1(CC(=O)N/N=C/c2cccc(OC3CSC3)c2)OCCO1,-2.8,0.1,5.9*,11.8,0.4,2.2
COC(=O)c1ccc(NS(=O)(=O)c2ccc(OC)cc2)cc1,-3.1,0.1,-1.0,0.5,·,·
COCCCNC(=O)CCc1c(C)nc2cc(-c3ccccc3)nn2c1C,-3.4,0.0,5.3*,-1.4,-0.2,-0.8
Cc1ccc(-c2cc(C(=O)NN)[nH]n2)cc1,-4.0,-0.1,-0.9,14.5,·,·
COc1ccc2oc(=O)c(C(=O)Nc3cccc(Cl)c3)cc2c1,-11.3,-0.1,-0.1,-2.2,·,·
Cc1ccccc1N(C)C(=O)Cc1c(C(=O)O)[nH]c2ccccc12,9.5,0.0,5.5*,38.0,-0.2,-8.9
CCCC1=NN(c2ccccc2)C(=O)/C1=C/c1ccc(OCC(=O)O)c(OCC)c1,-2.6,0.0,0.3,0.5,·,·
O=C(NC(c1ccccc1)c1ccccc1)C(F)(F)F,-6.3,-0.1,0.4,6.1,·,·
Cc1c(Br)c(C(F)(F)F)nn1CC(=O)Nc1cccc(O)c1,-0.8,0.1,10.0*,-11.9,1.4,10.4
CC1CCCC(NC(=O)c2ccc3c(c2)NC(=O)c2ccccc2N3)C1C (stereo unspecified),-4.3,-0.1,-0.3,3.8,·,·
O=[N+]([O-])c1ccc(CSC2=NCCN2)cc1,20.4,-0.1,7.2*,-2.6,-0.4,-6.3
COc1cccc(NCc2c(CO)cnc(C)c2O)c1,-6.5,0.6,0.2,0.6,·,·
FC(F)(F)c1cc2[nH]c(C3COc4ccccc4O3)nc2cc1-c1ccncc1 (stereo unspecified),-15.3,0.0,8.0*,-4.6,0.3,-1.1
O=C(NCCCO)C(=O)NCC1OCCCN1S(=O)(=O)c1ccc(Cl)cc1 (stereo unspecified),-9.3,-0.2,9.5*,-3.3,0.0,-5.9
CC1CCCC(C)N1C(=O)c1cc2nc(-c3cccs3)cc(C(F)(F)F)n2n1 (stereo unspecified),6.1,0.0,5.4*,1.0,-0.5,3.1
S=c1nc(Nc2cc(Cl)cc(Cl)c2)c2ccccc2[nH]1,5.2,0.1,0.5,-0.8,·,·
Cn1c(SCC(=O)c2cccc(Br)c2)nnc1-c1ccccn1,-1.9,-0.1,4.9*,-2.0,0.2,2.0
COc1cc(Nc2nc(Nc3ccc4c(c3)OCO4)c3ncn(Cc4ccc(C(F)(F)F)cc4)c3n2)cc(OC)c1OC,-5.1,-0.3,5.5*,0.2,0.2,-1.1
CSc1nc(N)nc(SCC(=O)Nc2ccc(Cl)cc2)c1C#N,3.4,-0.2,11.2*,-7.4,-0.2,-0.4
CCN(CC)/C(=N\S(=O)(=O)c1cccc([N+](=O)[O-])c1)c1ccccc1,0.8,-0.2,0.9,16.1,·,·
CCOC(=O)N/N=C/c1cccc(Br)c1,-22.3,-0.1,1.0,-2.0,·,·
Cn1c(=O)c2c(nc(Cl)n2Cc2ccc(Cl)cc2)n(C)c1=O,-6.5,-0.2,10.2*,7.3,0.3,2.5
CCCCn1c(C)nc2c(sc3nc4c(cc32)COC(C)(C)C4)c1=O,-34.1,0.1,9.0*,19.6,1.0,1.4

# From PubChem BioAssay
